# In PubChem BioAssay AID602143 (Vanderbilt Specialized Chemistry Center, 2011):
# Unmarked numbers belong to inactive results. Activity calls are given as the source filed them. Rule as the data show it: active = remaining activity below about 50%; inactive = the rest.
# Biological target: Phospholipase D2 (Homo sapiens) (UniProt O14939)
# Test: cellular phospholipase D2 activity inhibition – cell-based, HEK293, single concentration (AID 602143);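 also: tested at 200 nM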
# Settings: HEK293 cellular PLD2 activity, percent of control; hits give low values
# Phospholipase D2 (Homo sapiens), sequence (O14939 whole entry, looked up): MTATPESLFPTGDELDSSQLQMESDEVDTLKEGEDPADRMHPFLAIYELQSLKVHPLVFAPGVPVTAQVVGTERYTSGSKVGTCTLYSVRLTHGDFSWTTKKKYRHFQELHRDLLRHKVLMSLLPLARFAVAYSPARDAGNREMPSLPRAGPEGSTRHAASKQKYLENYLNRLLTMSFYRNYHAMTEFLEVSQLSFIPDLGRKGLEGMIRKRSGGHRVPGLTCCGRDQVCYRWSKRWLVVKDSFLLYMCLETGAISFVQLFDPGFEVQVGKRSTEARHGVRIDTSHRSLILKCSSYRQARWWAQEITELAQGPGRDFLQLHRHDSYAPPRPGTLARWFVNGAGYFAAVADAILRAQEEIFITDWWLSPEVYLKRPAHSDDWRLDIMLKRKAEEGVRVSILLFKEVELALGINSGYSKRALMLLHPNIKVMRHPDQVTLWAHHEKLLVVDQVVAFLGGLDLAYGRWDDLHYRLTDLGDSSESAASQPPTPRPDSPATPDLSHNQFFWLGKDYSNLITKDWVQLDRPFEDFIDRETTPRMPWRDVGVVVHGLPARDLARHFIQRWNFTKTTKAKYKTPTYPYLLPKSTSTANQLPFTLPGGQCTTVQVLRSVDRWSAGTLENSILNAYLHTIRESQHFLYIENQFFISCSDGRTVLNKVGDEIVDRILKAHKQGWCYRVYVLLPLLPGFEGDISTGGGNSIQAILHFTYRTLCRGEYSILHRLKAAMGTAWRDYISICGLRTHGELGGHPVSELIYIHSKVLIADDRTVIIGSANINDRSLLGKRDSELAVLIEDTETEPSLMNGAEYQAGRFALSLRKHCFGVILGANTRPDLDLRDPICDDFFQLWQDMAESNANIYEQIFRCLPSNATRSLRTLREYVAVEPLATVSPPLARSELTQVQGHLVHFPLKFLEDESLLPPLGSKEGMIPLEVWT
# Phospholipase D2 (Homo sapiens), sequence (O14939 whole entry, looked up): as above
row,Compound,remaining activity
1,CC(C(=O)NCCN1CCC(n2c(=O)[nH]c3ccccc32)CC1)(c1ccccc1)c1ccccc1,65.3%
2,O=c1[nH]c2ccccc2n1C1CCN(CCNS(=O)(=O)c2cccc3cccnc23)CC1,112%
3,O=C(c1ccc2ccccc2c1)N1CCC(n2c(=O)[nH]c3cc(Cl)ccc32)CC1,77.7%
4,O=C1c2ccccc2C(=O)N1CCN1CCC(n2c(=O)[nH]c3ccccc32)CC1,87.7%
5,O=C(NCCN1CCC(C(=O)NCCc2ccccn2)CC1)c1ccc2ccccc2c1,100%
6,O=C(NCCN1CCC(n2c(=O)[nH]c3ccccc32)CC1)C1CCCCCCCCCC1,81.3%
7,C[C@@H](CN1CCC(n2c(=O)[nH]c3cc(-c4ccccc4)ccc32)CC1)NC(=O)[C@H]1C[C@@H]1c1ccccc1,79.2%
8,Cn1c(=O)n(C2CCN(CCNC(=O)c3ccc(F)cc3)CC2)c2ccccc21,69.8%
9,O=C(NCCN1CCC(n2c(=O)[nH]c3ccccc32)CC1)c1ccc(Cc2ccccc2)cc1,72.9%
10,C[C@@H](CN1CCC2(CNCc3ccccc32)C1)NC(=O)c1ccc2ccccc2c1 (stereo not given in full),91%
11,C[C@@H](CN1CCC(n2c(=O)[nH]c3ccccc32)CC1)NC(=O)C1C[C@H]1c1ccccc1 (stereo not given in full),105%
12,C[C@@H](CN1CCC(n2c(=O)[nH]c3ccc(F)cc32)CC1)NC(=O)c1ccc(F)cc1,66.8%
13,O=C(NCCN1CCC2(C=Cc3ccccc32)CC1)[C@H]1C[C@@H]1c1ccccc1,130%
14,Cc1cccc(C(=O)NCCN2CCC(n3c(=O)[nH]c4ccccc43)CC2)n1,52.5%
15,CC(C(=O)NCCN1CCN(c2ccncc2)CC1)(c1ccccc1)c1ccccc1,110%
16,C[C@H](CN1CCC(n2nnc3ccccc32)CC1)NC(=O)c1cnc2ccccc2c1,68.5%
17,O=c1[nH]c2ccccc2n1C1CCN(CCNS(=O)(=O)c2ccccc2[N+](=O)[O-])CC1,108%
18,C[C@@H](CN1CCC2(CC1)CN(S(C)(=O)=O)c1ccccc12)NC(=O)[C@H]1C[C@@H]1c1ccccc1,109%
19,CS(=O)(=O)NCCN1CCC(n2c(=O)[nH]c3ccccc32)CC1,96.5%
20,C[C@H](CN1CCC2(CC1)CNc1ccccc12)NC(=O)c1cnc2ccccc2c1,104%

row,Compound,remaining activity
1,C[C@@H](CN1CCC(c2nc3ccccc3[nH]2)CC1)NC(=O)c1ccc2ccccc2c1,86.5%
2,O=C1c2ccccc2C(=O)N1CCCNc1ccc2ccccc2c1,91.8%
3,O=C(NCCN1CCC(n2c(=O)[nH]c3ccccc32)CC1)Nc1cccc(F)c1,87.9%
4,O=C(NCCN1CCC2(CC1)CNCc1ccccc12)c1ccc2ccccc2c1,103%
5,O=c1[nH]c2ccccc2n1C1CCN(CCN2CCCC2)CC1,93.8%
6,O=C(NCCN1CCC(n2c(=O)[nH]c3ccccc32)CC1)N1c2ccccc2Sc2ccccc21,111%
7,O=C(NCCN1CCC2(CCc3ccccc32)CC1)c1cnc2ccccc2c1,100%
8,C[C@H](CN1CCC(n2c(=O)[nH]c3cc(Cl)ccc32)CC1)NC(=O)c1cc2ccccc2[nH]1,25% (active)
9,COc1ccc2c(c1)c(CC(=O)NCCN1CCC(n3c(=O)[nH]c4ccccc43)CC1)c(C)n2C(=O)c1ccc(Cl)cc1,73.8%
10,C[C@@H](CN1CCC(n2c(=O)[nH]c3cc(-c4ccc(F)c(F)c4)ccc32)CC1)NC(=O)[C@H]1C[C@@H]1c1ccccc1,80.4%
11,C[C@@H](CN1CCC(n2c(=O)[nH]c3ccccc32)CC1)NC(=O)c1ccco1,97.1%
12,CCCCS(=O)(=O)NCCN1CCC(n2c(=O)[nH]c3ccccc32)CC1,78.3%
13,O=C(NCCN1CCC(n2c(=O)[nH]c3ccc(F)cc32)CC1)c1ccc(Cl)c(Cl)c1,0% (active)
14,O=C(NCCN1CCN(c2ccccn2)CC1)c1ccc(Cl)cc1,106%
15,CC1(C)[C@H]2CC[C@]1(CS(=O)(=O)NCCN1CCC(n3c(=O)[nH]c4ccccc43)CC1)C(=O)C2,72.8%
16,Nc1ccc(C(=O)NCCN2CCC(n3c(=O)[nH]c4ccccc43)CC2)cc1OC(F)(F)F,76.5%
17,O=C(NCCN1CCC(n2c(=O)[nH]c3ccccc32)CC1)c1cscn1,57.9%
18,CCCS(=O)(=O)NCCN1CCC(n2c(=O)[nH]c3ccccc32)CC1,64.7%
19,CC(C)[C@@H](CN1CCC(n2c(=O)[nH]c3ccccc32)CC1)NC(=O)c1cc2cc(F)ccc2[nH]1,79.5%
20,CC(C)[C@@H](CN1CCC(n2c(=O)[nH]c3ccccc32)CC1)NC(=O)c1ccc2ccccc2c1,73.3%
